# According to PubChem BioAssay:
# Activity calls are given as the source filed them.
# Experiments:
# [1] = system: XIP peptide (Xip251-270) binding; assay: small-molecule binders of XIP peptide, primary screen, biochemical, small-molecule microarray, fluorescence 635/667 nm, 0.1 µg/mL protein (AID 1182); details: fluorescent protein binding, 635 nm, higher = more signal, called active from +8 up or from −8 down
# XIP peptide (Xip251-270) = assay: small-molecule binders of XIP peptide, primary screen, biochemical, small-molecule microarray, fluorescence 635/667 nm, 0.5 µg/mL protein (AID 1183); details: small-molecule microarray binding, fluorescence 635 nm; higher = more signal
# [2] = Plasmodium falciparum growth inhibition, primary screen, strain 3D7, DAPI fluorescence, 100 nL (AID 1184);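 further: parasites grown inside human red blood cells in medium with human serum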; details: P. falciparum 3D7 growth, 3 d, higher = more signal
# [3] = target: Homeobox protein Hox-A13 (Mus musculus) (UniProt Q62424); assay: inhibitors of HoxA13-DNA binding, primary screen, biochemical, fluorescence polarization, labeled oligonucleotide (AID 1185); details: 15 min, higher = more signal, called active from +8 up or from −8 down
# Sequence of Homeobox protein Hox-A13 (Mus musculus) (Q62424 whole entry, looked up): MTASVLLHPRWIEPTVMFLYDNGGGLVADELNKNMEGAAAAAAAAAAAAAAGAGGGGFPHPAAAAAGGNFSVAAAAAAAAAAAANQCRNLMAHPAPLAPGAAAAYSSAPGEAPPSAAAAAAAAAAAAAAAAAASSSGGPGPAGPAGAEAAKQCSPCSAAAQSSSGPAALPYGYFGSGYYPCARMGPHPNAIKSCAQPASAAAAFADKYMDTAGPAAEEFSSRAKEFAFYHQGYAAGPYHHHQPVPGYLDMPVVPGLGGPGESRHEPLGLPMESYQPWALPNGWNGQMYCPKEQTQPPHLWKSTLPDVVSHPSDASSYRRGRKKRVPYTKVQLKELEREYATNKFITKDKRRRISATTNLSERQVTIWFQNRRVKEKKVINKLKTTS
Structure (SMILES),composite z-score [1],composite z-score (XIP peptide (Xip251-270)),z-score [2],z-score [3]
CCc1cc2c(nc1CC)CCN(CCC(C)=NOC(C)CN1CCCCc3nc(C)c(C)cc31)C2 (configuration not stated),0.531 (inactive),0.61,-1.86,-7.64 (inactive)
COc1cccc([C@H](O)Cn2cc(-c3ccc(CON=C(C)C)cc3)nn2)c1,0.218 (inactive),-0.851,-1.11,-4.2 (inactive)
CC(CCN1CCc2nc(-c3ccccc3)c(-c3ccccc3)cc2C1)=NO[C@@H](C)c1cc(-c2c(C)cc(C)cc2C)no1,1.27 (inactive),0.416,-1.31,0.713 (inactive)
CC(CCN1CCCc2nc(C)c(C)cc21)=NO[C@@H](C)c1cn([C@H](CO)Cc2ccccc2)nn1,0.51 (inactive),0.244,0.221,-0.829 (inactive)
C=CC[C@@H]1C=C[C@H](ON=C[C@@H](NS(=O)(=O)c2ccc(C)cc2)[C@H](C)C=CCC(=O)OC)[C@@H](CO)O1,0.278 (inactive),0.463,-0.174,-4.66 (inactive)
CC(=O)OC[C@H]1O[C@H](CC=NOC[C@@H](O)[C@H]2O[C@@H]3OC(C)(C)O[C@@H]3[C@H]2O)C=C[C@@H]1OC(C)=O,0.232 (inactive),0.732,0.158,-0.147 (inactive)
COC(=O)[C@H](C)NC(=O)CCC1CC(OC(=O)NCCc2ccc(F)cc2)CC2(CCCC(COC(=O)NCc3ccccc3)O2)O1 (some centres not stated),0.166 (inactive),0.607,-1.93,-1.56 (inactive)
COC(=O)[C@H](C)NC(=O)CCC1CC(OC(=O)NCc2cccc3ccccc23)CC2(CCCC(COC(=O)NCc3cccc(C(F)(F)F)c3)O2)O1 (some centres not stated),-0.179 (inactive),0.128,-1.74,-4.97 (inactive)
Cc1ccc2[nH]c3nc(CCCn4ccnc4-c4ccccc4)nnc3c2c1,-0.0582 (inactive),0.623,-1.09,-0.867 (inactive)
O=C1C[C@@H](O)[C@@H](O)[C@@H]2[C@@H]3C(=O)N(c4ccc(F)cc4F)C(=O)[C@@H]3CC[C@H]12,0.139 (inactive),-0.0234,0.289,-0.55 (inactive)
O=C1C=C[C@@H](O)[C@@H]2[C@@H]3C(=O)N(C4CCCCC4)C(=O)[C@@H]3CC[C@@H]12,0.386 (inactive),0.178,0.307,-0.431 (inactive)
CC(C)CON=C1C[C@@H](O)[C@@H](O)[C@@H]2[C@@H]3C(=O)N(Cc4ccccc4)C(=O)[C@@H]3CC[C@H]12,-0.0404 (inactive),0.106,-1.65,-2.34 (inactive)
CCOC(=O)CCN1C(=O)[C@H]2[C@@H]3C(=CC[C@H]2C1=O)C(=O)[C@H]1O[C@H]1[C@H]3O,-0.0103 (inactive),-0.465,-1.5,-4.11 (inactive)
CC(=O)OC[C@H]1O[C@@H](ON=C(C)C)[C@H](OC(C)=O)[C@@H](OC(C)=O)[C@@H]1OC(C)=O,-0.0542 (inactive),-0.245,0.213,-0.383 (inactive)
CCC1=NOC(CCC2CC(OC(=O)NCc3cccc4c3OCO4)CC3(CCCC(COC(=O)NCCc4ccc(Cl)cc4)O3)O2)C1 (configuration not stated),0.214 (inactive),0.855,-0.184,-2.58 (inactive)
COc1ccc(COC(=O)NN=C2C[C@@H](O)[C@@H](O)[C@@H]3[C@@H]4C(=O)N(Cc5ccc6c(c5)OCO6)C(=O)[C@@H]4CC[C@H]23)cc1,0.369 (inactive),0.174,-0.427,-0.118 (inactive)
CCN1C(=O)[C@H]2[C@H]3[C@H](O)[C@H](O)CC(=NO[C@@H]4O[C@H](COC(C)=O)[C@@H](OC(C)=O)[C@H](OC(C)=O)[C@H]4OC(C)=O)[C@@H]3CC[C@H]2C1=O,0.369 (inactive),-0.191,1.87,-1.75 (inactive)
CCN1C(=O)[C@H]2[C@H]3[C@H](O)[C@H](O)CC(=NO[C@H](C)c4cn([C@H](CO)Cc5ccccc5)nn4)[C@@H]3CC[C@H]2C1=O,1.66 (inactive),0.722,1.44,-2.36 (inactive)
CC(CCN1CCCc2nc(C)c(C)cc21)=NO[C@H](C)c1cn([C@H](CO)Cc2ccccc2)nn1,-0.0325 (inactive),0.532,-2.52,-7.43 (inactive)
O=C1[C@H]2[C@H]3[C@H](O)[C@H](O)CC(=NO[C@@H]4O[C@H](CO)[C@@H](O)[C@H](O)[C@H]4O)[C@@H]3CC[C@H]2C(=O)N1c1cccc(Oc2ccccc2)c1,0.311 (inactive),0.519,-0.197,-1.14 (inactive)
CC(CCC(=O)OC[C@H]1O[C@H](C#Cc2ccccc2)C=C[C@@H]1Oc1ccc(C)cc1)=NO[C@H](C)c1cn([C@@H]2COC[C@H]2O)nn1,0.0435 (inactive),-0.391,-0.114,-4.04 (inactive)
CO[C@H]1COC(=O)[C@H](C)COC(=O)[C@@H](OCc2ccccc2)C=C[C@@H]1C,0.277 (inactive),-0.348,1.25,-0.571 (inactive)

Structure (SMILES),composite z-score [1],composite z-score (XIP peptide (Xip251-270)),z-score [2],z-score [3]
CCOC(=O)[C@H](Cc1ccccc1)NC(=O)CCC1CC(OC(=O)NCc2ccc3c(c2)OCO3)CC2(CCCC(COC(=O)NCCc3ccc(Cl)cc3)O2)O1 (some centres not stated),0.0608 (inactive),0.563,-1.78,-1.76 (inactive)
CC(C)(C)N1C(=O)[C@H]2[C@H]3[C@H](O)[C@H](O)CC(=NNC(=O)OCc4ccccc4)[C@H]3CC[C@H]2C1=O,-0.401 (inactive),0.764,-1.37,-3.42 (inactive)
CC(C)(C)N1C(=O)[C@H]2[C@@H]3C(=CC[C@H]2C1=O)C(=O)[C@H]1O[C@H]1[C@H]3O,0.139 (inactive),0.283,-2.38,-5.76 (inactive)
CC(C)(C)N1C(=O)[C@H]2[C@H]3[C@H](O)[C@H](O)CC(=NNC(=O)OCc4ccccc4)[C@@H]3CC[C@H]2C1=O,0.0863 (inactive),0.195,2.05,0.408 (inactive)
CCOC(=O)[C@H](CC(C)C)NC(=O)CCC1CC(OC(=O)NCc2ccc3c(c2)OCO3)CC2(CCCC(COC(=O)NCc3ccccc3)O2)O1 (some centres not stated),0.117 (inactive),0.118,-1.79,-6.86 (inactive)
COC(=O)[C@H](C)NC(=O)CCC1CC(OC(=O)NCCc2ccc(F)cc2)CC2(CCCC(COC(=O)NCC3CCCCC3)O2)O1 (some centres not stated),-0.0255 (inactive),0.526,-2.07,-2.56 (inactive)
CO[C@H]1C[C@@H]2C[C@H](O)CC(CC(=O)O[C@@H](C=CCC(C)C)C[C@@H]3CC[C@H](C)[C@@H](C1)O3)O2,-0.199 (inactive),0.142,-0.825,-0.952 (inactive)
O=C1[C@H]2[C@H]3[C@H](O)[C@H](O)CC(=NO[C@@H]4O[C@H](CO)[C@@H](O)[C@H](O)[C@H]4O)[C@@H]3CC[C@H]2C(=O)N1C1CCCCC1,-0.25 (inactive),0.0473,0.0387,0.719 (inactive)
COC(=O)C(C(=O)OC)C1CCCC(=O)C1 (configuration not stated),-0.0977 (inactive),0.237,-0.468,-0.243 (inactive)
COc1ccc(O[C@H]2C=C[C@@H](c3ccccc3)O[C@@H]2CON=C(C)CCN2CCCc3nc(C)c(C)cc32)cc1,0.301 (inactive),0.693,-1.96,-4.5 (inactive)
CC(C)[C@@H](OCc1ccccc1)[C@H](C)CON=C1[C@H]2CCn3c(=O)n(-c4ccccc4)c(=O)n3[C@H]2[C@H](O)[C@@H]2O[C@H]12,-0.874 (inactive),0.199,-2,-5.16 (inactive)
COC(=O)[C@@H]1CC[C@H](C)[C@@H](c2ccc(C)cc2)N1C(=O)c1ccc(C=NO[C@@H](C)c2cc(-c3c(C)cc(C)cc3C)no2)cc1,-0.274 (inactive),0.511,-0.225,0.492 (inactive)
C#CCCCON=C1[C@H]2CCn3c(=O)n([C@@H](CC)c4ccccc4)c(=O)n3[C@H]2[C@H](O)[C@@H]2O[C@H]12,0.967 (inactive),-0.226,-0.9,-3.68 (inactive)
CCCCOC(OCCCC)C(O)CSc1ccc2ccccc2c1 (configuration not stated),0.115 (inactive),0.198,0.609,-3.85 (inactive)
CO[C@H]1COC(=O)[C@H](CCSC)NC(=O)CC=C[C@@H](C)[C@H](OC)COC(=O)[C@@H](OCc2ccccc2)C=C[C@@H]1C,2.65 (inactive),0.358,-0.772,-1.29 (inactive)
CC(=O)OC[C@H]1O[C@H](CC=NOC(C)CN2CCCCc3nc(C)c(C)cc32)C=C[C@@H]1OC(C)=O (some centres not stated),0.231 (inactive),0.646,-0.445,-3.74 (inactive)
C#CCCCON=C1C[C@@H](O)[C@@H](O)[C@@H]2[C@@H]3C(=O)N(C[C@@H]4CCCO4)C(=O)[C@@H]3CC[C@@H]12,0.141 (inactive),0.384,1.38,0.866 (inactive)
CC(=O)OC[C@H]1O[C@@H](ON=C(C)CCC(=O)OC[C@H]2O[C@H](C#Cc3ccccc3)C=C[C@@H]2Oc2ccc(C)cc2)[C@H](OC(C)=O)[C@@H](OC(C)=O)[C@@H]1OC(C)=O,0.0771 (inactive),0.625,-0.713,-3.79 (inactive)
C[C@@H](c1ccccc1)N1C(=O)[C@H]2[C@H]3[C@H](O)[C@H](O)CC(=NOC[C@@H](O)COCc4ccco4)[C@H]3CC[C@H]2C1=O,0.15 (inactive),0.316,-2.06,-3.21 (inactive)
CC(C)[C@@H](OCc1ccccc1)[C@H](C)C=NOC[C@@H](O)[C@H]1O[C@@H]2OC(C)(C)O[C@@H]2[C@H]1O,-0.12 (inactive),0.258,-0.489,-1.24 (inactive)
CCOC(=O)[C@H](Cc1ccccc1)NC(=O)CCC1CC(OC(=O)NCc2ccc3c(c2)OCO3)CC2(CCCC(COC(=O)NCCOC)O2)O1 (some centres not stated),0.247 (inactive),0.515,-2.09,-3.78 (inactive)
